Data reported in the supplement of paper PMC10849652.
About 7,900 targets were measured; listed, in parts, are those with a hit and a random draw of the rest. About 0.6% of all pairs of compound and target were hits.

biological target: AAGAB (UniProt Q6PD74); assay: log2 fold change, soluble protein after heating vs DMSO (PISA); higher = thermal stabilisation; K562 cells, 10 uM, 30 min; active = over 0.2 and 3.5 SD of the protein, either way, in both replicates (recomputed)
Outline: (§1)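 Aliquots of K562 cells (2×10^6 cells/mL) treated with 10 μM compound for 30 min were heated for 3 min over 48°C-58°C. After pooling and extraction in PBS with 0.5% NP-40 at 4°C, soluble protein from a 21,000xg, 90 min spin was quantified by TMTpro 16plex LC-MS/MS with channel sums equalised. Thermal stability is expressed against control samples, from duplicates, as a log2 fold change.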

Sequence of AAGAB (Q6PD74 whole entry, looked up): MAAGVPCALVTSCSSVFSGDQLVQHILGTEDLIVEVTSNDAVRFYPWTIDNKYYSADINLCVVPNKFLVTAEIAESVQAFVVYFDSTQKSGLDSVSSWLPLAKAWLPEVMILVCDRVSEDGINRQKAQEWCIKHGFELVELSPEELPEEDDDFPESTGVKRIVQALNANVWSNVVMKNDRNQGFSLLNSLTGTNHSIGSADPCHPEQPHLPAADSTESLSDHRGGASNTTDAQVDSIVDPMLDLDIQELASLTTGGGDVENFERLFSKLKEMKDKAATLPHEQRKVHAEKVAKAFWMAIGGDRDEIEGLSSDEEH

Compound	log2 fold change
Cc1sc2c(c1C)C(c1ccc(Cl)cc1)=N[C@@H](CC(N)=O)c1nnc(C)n1-2	0.044 (inactive)
c1ccc([C@@H]2C[C@H]2NC2CCNCC2)cc1	0.038 (inactive)
Cc1sc2c(c1C)C(c1ccc(Cl)cc1)=N[C@@H](CC(=O)OC(C)(C)C)c1nnc(C)n1-2	-0.03 (inactive)
Cc1ccccc1-n1c(Cn2cnc3c(N)ncnc32)nc2cccc(C)c2c1=O	0.198 (inactive)
O=C(N[C@@H](COc1ccc2[nH]c(=O)[nH]c2c1)c1ccccc1)c1cccn(Cc2ccc(F)c(F)c2)c1=O	-0.025 (inactive)

biological target: AAK1 (UniProt A0A096LP25); assay: as above
Outline: as §1

Compound	log2 fold change
Cc1sc2c(c1C)C(c1ccc(Cl)cc1)=N[C@@H](CC(N)=O)c1nnc(C)n1-2	-0.041 (inactive)
c1ccc([C@@H]2C[C@H]2NC2CCNCC2)cc1	0.072 (inactive)
Cc1sc2c(c1C)C(c1ccc(Cl)cc1)=N[C@@H](CC(=O)OC(C)(C)C)c1nnc(C)n1-2	-0.024 (inactive)
Cc1ccccc1-n1c(Cn2cnc3c(N)ncnc32)nc2cccc(C)c2c1=O	-0.046 (inactive)
O=C(N[C@@H](COc1ccc2[nH]c(=O)[nH]c2c1)c1ccccc1)c1cccn(Cc2ccc(F)c(F)c2)c1=O	-0.056 (inactive)

biological target: AAK1 (UniProt Q2M2I8); assay: as above
Sequence (Q2M2I8 whole entry, looked up): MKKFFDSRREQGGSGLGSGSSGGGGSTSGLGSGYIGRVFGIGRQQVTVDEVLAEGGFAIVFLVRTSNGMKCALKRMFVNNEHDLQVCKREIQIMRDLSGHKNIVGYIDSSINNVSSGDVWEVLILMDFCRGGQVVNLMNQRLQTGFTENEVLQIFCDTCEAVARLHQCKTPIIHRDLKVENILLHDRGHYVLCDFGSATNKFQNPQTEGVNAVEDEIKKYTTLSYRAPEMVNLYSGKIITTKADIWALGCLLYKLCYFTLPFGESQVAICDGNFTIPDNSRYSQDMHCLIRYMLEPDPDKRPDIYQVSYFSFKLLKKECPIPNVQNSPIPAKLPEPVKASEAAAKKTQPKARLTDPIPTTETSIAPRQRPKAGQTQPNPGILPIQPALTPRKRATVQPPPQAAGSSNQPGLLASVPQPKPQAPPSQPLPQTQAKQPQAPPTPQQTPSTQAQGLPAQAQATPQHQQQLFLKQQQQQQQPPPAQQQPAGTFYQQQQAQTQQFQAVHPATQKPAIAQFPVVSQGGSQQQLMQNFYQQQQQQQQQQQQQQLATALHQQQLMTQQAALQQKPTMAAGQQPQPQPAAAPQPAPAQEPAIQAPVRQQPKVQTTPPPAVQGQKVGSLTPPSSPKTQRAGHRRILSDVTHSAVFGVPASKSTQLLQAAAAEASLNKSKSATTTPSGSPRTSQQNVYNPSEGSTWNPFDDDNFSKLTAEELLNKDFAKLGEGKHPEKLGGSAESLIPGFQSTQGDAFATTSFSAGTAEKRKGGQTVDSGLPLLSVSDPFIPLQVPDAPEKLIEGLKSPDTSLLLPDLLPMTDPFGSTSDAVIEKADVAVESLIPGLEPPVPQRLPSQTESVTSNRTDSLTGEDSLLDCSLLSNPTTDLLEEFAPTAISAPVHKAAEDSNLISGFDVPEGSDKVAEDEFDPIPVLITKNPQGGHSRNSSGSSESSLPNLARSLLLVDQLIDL
Outline: as §1

Compound	log2 fold change
Cc1sc2c(c1C)C(c1ccc(Cl)cc1)=N[C@@H](CC(N)=O)c1nnc(C)n1-2	0.039 (inactive)
c1ccc([C@@H]2C[C@H]2NC2CCNCC2)cc1	-0.017 (inactive)
Cc1sc2c(c1C)C(c1ccc(Cl)cc1)=N[C@@H](CC(=O)OC(C)(C)C)c1nnc(C)n1-2	-0.217 (inactive)
Cc1ccccc1-n1c(Cn2cnc3c(N)ncnc32)nc2cccc(C)c2c1=O	0.083 (inactive)
O=C(N[C@@H](COc1ccc2[nH]c(=O)[nH]c2c1)c1ccccc1)c1cccn(Cc2ccc(F)c(F)c2)c1=O	0.02 (inactive)
